# Measured values taken from PubChem BioAssay.
# The source made the active and inactive calls.
# Assay: growth of efflux-deficient E. coli DRC39 – strain DRC39, OD650, 48 h, E. coli filamentation inducers, primary screen (AID 1179);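 note: screen aims at cell division blockers that make cells filament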
# Settings: E. coli DRC39 delta-acrAB growth, higher = more signal, called active from +8 up or from −8 down
row,Structure (SMILES),z-score
1,[N-]=[N+]=Nc1ccccc1C[C@@]1(C(=O)N2CCCCC2)N=C(c2ccc(OCCCO)cc2)O[C@@H]1c1ccccc1N=[N+]=[N-],0.208 (inactive)
2,CCOC(=O)C1=CC[C@@H](c2ccccc2)N(S(=O)(=O)c2ccc(C)cc2)[C@H]1c1ccc(CC)cc1,0.629 (inactive)
3,O=C1[C@H]2C=C(Br)[C@H](C[C@@H]2OCCCCCCO)[C@@]12CO2,-0.602 (inactive)
4,COc1cc2c(cc1O)C(c1cccs1)N(Cc1ccc([N+](=O)[O-])o1)CC2 (configuration not stated),1.19 (inactive)
5,CCCNC(=O)[C@@]1(Sc2ccc(C)cc2)CC(=O)N(Cc2ccccc2C(F)(F)F)[C@@H]1c1ccc(CO)cc1I,-0.478 (inactive)
6,O=C1OCCC=C[C@H]2OC34C=CCN(Cn5nnc6ccccc65)C(=O)[C@H]3N(CCO)C(=O)[C@@H]4C12 (some centres not stated),-0.249 (inactive)
7,C=CCNC(=O)[C@@H]1[C@H]2C(=O)O[C@H](c3ccccc3)[C@H](c3ccccc3)N2[C@H](c2ccc(OCCO)cc2)[C@@]12C(=O)N(C(=O)OCCOC)c1ccc(C#CCNC(N)=O)cc12,0.0924 (inactive)
8,CCCC1(C(=O)OC)C=C2C(=C(c3ccccc3)C(=O)C2C)CN1 (configuration not stated),-0.181 (inactive)
9,O=C1O[C@@H](c2ccccc2)[C@@H](c2ccccc2)N2[C@@H](c3ccc(OCCO)cc3)[C@]3(C(=O)Nc4ccc(C#CCCO)cc43)[C@@H](C(=O)NC[C@H](O)c3ccccc3)[C@H]12,1 (inactive)
10,COc1ccc(CCNC(=O)[C@@]2(c3ccc([N+](=O)[O-])cc3)CC(=O)N(CC34CC5CC(CC(C5)C3)C4)[C@@H]2c2ccc(CO)cc2I)cc1,0.223 (inactive)
11,COc1ccc([C@H]2C[C@H]3C(Br)=C[C@@]2(CO)C(=O)[C@]32CO2)cc1,-0.0065 (inactive)
12,O=C(NC1CC1)[C@@H]1c2ccccc2C(=O)N(Cc2cc(F)cc(C(F)(F)F)c2)[C@H]1c1ccc(CO)cc1,-0.664 (inactive)
13,COC(=O)[C@@]1(Cc2ccc(OC)cc2)[C@H]2c3cc(C(=O)N4CCCC4)n(CCCNc4ncc(C(F)(F)F)cc4Cl)c3C[C@H]2CN1C(=O)c1ccccc1,-0.816 (inactive)
14,CO[C@H]1O[C@H](CO)[C@@H](OC(=O)Nc2ccc(Oc3ccccc3)cc2)[C@H](OC(=O)Nc2ccc3c(c2)OCO3)[C@@H]1OC(=O)Nc1ccc2c(c1)OCO2,-0.0218 (inactive)
15,C=C(CCCC)/C(=C/C[C@H](OC(C)=O)c1ccccc1OCCO)c1cnc2ccccc2c1,-0.742 (inactive)
16,CC(C)(C)OC(=O)CC[C@@]1(C(=O)N2CCCCC2)N=C(c2ccc(OCCCO)cc2)O[C@@H]1c1ccccc1,-1.53 (inactive)
17,O=C(CS)NCCCCCNC(=O)[C@@H]1C[C@@H]2C(=O)NCC(=O)N2[C@@H]1c1ccc(O)cc1,-1.04 (inactive)
18,CCCCN1CC=CC23O[C@@H]4/C=C\CCCOC(=O)C4[C@H]2C(=O)N(CCCCCO)[C@@H]3C1=O (some centres not stated),-0.15 (inactive)
19,COc1ccc(C(=O)Nc2cccc(CN3C(=O)[C@]4(O[C@H](CCn5cc(CCO)nn5)[C@@H]([Si](C)(C)c5ccc(OC)cc5)[C@@H]4C)c4ccccc43)c2)cc1,-0.883 (inactive)
20,Cc1ccc(S[C@]2(C(=O)NCC(C)C)CC(=O)N(Cc3cc(C(F)(F)F)cc(C(F)(F)F)c3)[C@@H]2c2ccc(CO)cc2)cc1,-0.882 (inactive)
21,[N-]=[N+]=NCc1ccccc1[C@@H]1OC(c2ccc(OCCCO)cc2)=N[C@]1(CCS(=O)(=O)c1ccccc1)C(=O)N1CCOCC1,0.753 (inactive)
22,CS(=O)(=O)CCOC(=O)C1=CC(CCCO)=CC(C2CC2)N(Cc2cc3c(cc2Br)OCO3)C=C1C(=O)OCCS(C)(=O)=O (configuration not stated),0.892 (inactive)
23,C=CC[C@]12N=C(c3ccc(OCCCO)cc3)O[C@H]1c1ccccc1N(CCS(=O)(=O)c1ccccc1)C2=O,-0.0546 (inactive)
24,CC1CC/C=C\[C@H]2OC34C=CCN(Cn5nnc6ccccc65)C(=O)[C@H]3N(CCCCCO)C(=O)[C@@H]4C2C(=O)O1 (some centres not stated),0.434 (inactive)
25,C#CCN(C/C=C/c1ccccc1)[C@H](CO)c1ccccc1,-1.7 (inactive)
26,O=C1N(CCS(=O)(=O)c2ccccc2)c2ccccc2[C@@H]2OC(c3ccc(OCCCO)cc3)=N[C@]12Cc1ccccc1,1.03 (inactive)

# Assay: viability profiling in RPMI8226 myeloma cells – cell-based, resazurin fluorescence, basal, 24 h, PK04 Diversity Set, profiling panel (AID 1180);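 note: RPMI8826 multiple myeloma cell line at 5000 cells per well; test concentration not given here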
# Settings: higher = more signal
row,Structure (SMILES),z-score
1,COc1cc(OC)c(C(O)C2C=CC3C(=O)NC(=O)C3N2Nc2ccccn2)cc1Br (configuration not stated),-0.195
2,C=CCNC(=O)[C@@H]1[C@H]2C(=O)O[C@H](c3ccccc3)[C@H](c3ccccc3)N2[C@H](c2ccc(OCCO)cc2)[C@@]12C(=O)N(C(=O)OCCOC)c1ccc(C#CCC(C(=O)OC)C(=O)OC)cc12,-1.24
3,COC(=O)c1c(CC[C@@H](CO)NC(=O)NCCc2c[nH]c3ccccc23)oc(C(=O)Cc2ccccc2)c1C(=O)OC,0.861
4,O=C(O)[C@H](Cc1ccccc1)n1cc(-c2ccccc2)nn1,-0.46
5,CC(C)NC(=O)[C@@]1(Cc2ccccc2I)c2ccccc2C(=O)N(Cc2ccccc2Cl)[C@H]1c1ccc(CO)cc1,-0.0558
6,CC(C)=CCCC(C)=CC(O)C1C=CC2C(=O)N(c3ccccc3)C(=O)C2N1Nc1ccc(C(C)C)cc1 (configuration not stated),-0.463
7,[N-]=[N+]=NCc1ccccc1[C@H]1OC(c2ccc(OCCCO)cc2)=N[C@@]1(Cc1ccccc1)C(=O)N1CCCCC1,-0.941
8,CC(C)N1CC=CC23O[C@@H]4C=CCOC(=O)[C@@H]4[C@H]2C(=O)N(CCCCCO)[C@@H]3C1=O (some centres not stated),0.888
9,CCOC(=O)[C@H]1C/C=C/C[C@H](C(=O)OCC)C(=O)O[C@H]2[C@@H](OC)O[C@H](CO)[C@@H](OC(=O)c3ccc(Br)cc3)[C@@H]2OC1=O,-2.49
10,O=C(O)[C@H]1C[C@H]2C(=O)N3CCC[C@H]3C(=O)N2[C@H]1c1ccc(O)cc1,1.07
11,[N-]=[N+]=Nc1ccccc1C[C@@]1(C(=O)N2CCCCC2)N=C(c2ccc(OCCCO)cc2)O[C@@H]1c1ccccc1N=[N+]=[N-],-3.1
12,CCOC(=O)C1=CC[C@@H](c2ccccc2)N(S(=O)(=O)c2ccc(C)cc2)[C@H]1c1ccc(CC)cc1,-0.224
13,O=C1[C@H]2C=C(Br)[C@H](C[C@@H]2OCCCCCCO)[C@@]12CO2,-0.899
14,COc1cc2c(cc1O)C(c1cccs1)N(Cc1ccc([N+](=O)[O-])o1)CC2 (configuration not stated),-0.182
15,CCCNC(=O)[C@@]1(Sc2ccc(C)cc2)CC(=O)N(Cc2ccccc2C(F)(F)F)[C@@H]1c1ccc(CO)cc1I,-2.15
16,O=C1OCCC=C[C@H]2OC34C=CCN(Cn5nnc6ccccc65)C(=O)[C@H]3N(CCO)C(=O)[C@@H]4C12 (some centres not stated),0.0841
17,C=CCNC(=O)[C@@H]1[C@H]2C(=O)O[C@H](c3ccccc3)[C@H](c3ccccc3)N2[C@H](c2ccc(OCCO)cc2)[C@@]12C(=O)N(C(=O)OCCOC)c1ccc(C#CCNC(N)=O)cc12,0.853
18,CCCC1(C(=O)OC)C=C2C(=C(c3ccccc3)C(=O)C2C)CN1 (configuration not stated),-0.77

row,Structure (SMILES),z-score
1,O=C1O[C@@H](c2ccccc2)[C@@H](c2ccccc2)N2[C@@H](c3ccc(OCCO)cc3)[C@]3(C(=O)Nc4ccc(C#CCCO)cc43)[C@@H](C(=O)NC[C@H](O)c3ccccc3)[C@H]12,0.671
2,COc1ccc(CCNC(=O)[C@@]2(c3ccc([N+](=O)[O-])cc3)CC(=O)N(CC34CC5CC(CC(C5)C3)C4)[C@@H]2c2ccc(CO)cc2I)cc1,-1.79
3,COc1ccc([C@H]2C[C@H]3C(Br)=C[C@@]2(CO)C(=O)[C@]32CO2)cc1,-0.384
4,O=C(NC1CC1)[C@@H]1c2ccccc2C(=O)N(Cc2cc(F)cc(C(F)(F)F)c2)[C@H]1c1ccc(CO)cc1,-0.0559
5,COC(=O)[C@@]1(Cc2ccc(OC)cc2)[C@H]2c3cc(C(=O)N4CCCC4)n(CCCNc4ncc(C(F)(F)F)cc4Cl)c3C[C@H]2CN1C(=O)c1ccccc1,-2.67
6,CO[C@H]1O[C@H](CO)[C@@H](OC(=O)Nc2ccc(Oc3ccccc3)cc2)[C@H](OC(=O)Nc2ccc3c(c2)OCO3)[C@@H]1OC(=O)Nc1ccc2c(c1)OCO2,-0.793
7,C=C(CCCC)/C(=C/C[C@H](OC(C)=O)c1ccccc1OCCO)c1cnc2ccccc2c1,-0.905
8,CC(C)(C)OC(=O)CC[C@@]1(C(=O)N2CCCCC2)N=C(c2ccc(OCCCO)cc2)O[C@@H]1c1ccccc1,0.0487
9,O=C(CS)NCCCCCNC(=O)[C@@H]1C[C@@H]2C(=O)NCC(=O)N2[C@@H]1c1ccc(O)cc1,-0.492
10,CCCCN1CC=CC23O[C@@H]4/C=C\CCCOC(=O)C4[C@H]2C(=O)N(CCCCCO)[C@@H]3C1=O (some centres not stated),0.313
11,COc1ccc(C(=O)Nc2cccc(CN3C(=O)[C@]4(O[C@H](CCn5cc(CCO)nn5)[C@@H]([Si](C)(C)c5ccc(OC)cc5)[C@@H]4C)c4ccccc43)c2)cc1,-6.19
12,Cc1ccc(S[C@]2(C(=O)NCC(C)C)CC(=O)N(Cc3cc(C(F)(F)F)cc(C(F)(F)F)c3)[C@@H]2c2ccc(CO)cc2)cc1,-0.321
13,[N-]=[N+]=NCc1ccccc1[C@@H]1OC(c2ccc(OCCCO)cc2)=N[C@]1(CCS(=O)(=O)c1ccccc1)C(=O)N1CCOCC1,1.05
14,CS(=O)(=O)CCOC(=O)C1=CC(CCCO)=CC(C2CC2)N(Cc2cc3c(cc2Br)OCO3)C=C1C(=O)OCCS(C)(=O)=O (configuration not stated),-0.0822
15,C=CC[C@]12N=C(c3ccc(OCCCO)cc3)O[C@H]1c1ccccc1N(CCS(=O)(=O)c1ccccc1)C2=O,-0.585
16,CC1CC/C=C\[C@H]2OC34C=CCN(Cn5nnc6ccccc65)C(=O)[C@H]3N(CCCCCO)C(=O)[C@@H]4C2C(=O)O1 (some centres not stated),0.796
17,C#CCN(C/C=C/c1ccccc1)[C@H](CO)c1ccccc1,-1.45
18,O=C1N(CCS(=O)(=O)c2ccccc2)c2ccccc2[C@@H]2OC(c3ccc(OCCCO)cc3)=N[C@]12Cc1ccccc1,-1.95
